Activity calls are given as the source filed them. How the source made its calls: active means hit-call score of the fitted dose curve at least 0.9, where 1 is the maximum; inactive means score below 0.9.

The assay can be described thus: ATG_NFI_CIS: Attagene CIS-FACTORIAL HepG2 Assay for human Nuclear Factor I (NFI) (AID 2282989). To be noted: HepG2 cis-regulatory reporter, NFI response element transcription; actives raise or lower the signal. Here is the method:
ATG_CIS is a cell-based, multiplexed-readout assay that uses HepG2, a human liver cell line, with measurements taken at 24 hours after chemical dosing in a 24-well plate.ATG_NFI_CIS is one of 52 assay component(s) measured or calculated from the ATG_CIS assay. It is designed to make measurements of mRNA induction, a form of inducible reporter, as detected with fluorescence intensity signals by Reverse transcription polymerase chain reaction (RT-PCR) and Capillary electrophoresis technology.Data from the assay component ATG_NFI_CIS was analyzed into 1 assay endpoint. This assay endpoint, ATG_NFI_CIS, was analyzed with bidirectional fitting relative to DMSO as the negative control and baseline of activity. Using a type of inducible reporter, measures of mRNA for gain or loss-of-signal activity can be used to understand the reporter gene at the transcription factor-level as they relate to the gene NFIA. Furthermore, this assay endpoint can be referred to as a primary readout, because this assay has produced multiple assay endpoints where this one serves a reporter gene function. To generalize the intended target to other relatable targets, this assay endpoint is annotated to the dna binding intended target family, where the subfamily is nuclear factor I.
Human liver HepG2 cells are transiently transfected with multiple reporter transcription units (MRTUs) in 6-well plates using FuGene 6 reagent (Roche; 3 ml FuGene/1 mg DNA). The MRTU constructs are regulated by a cis-regulating element (promoter). […] A major difference between the CIS and TRANS system is that in CIS activities of endogenous TFs are measured, whereas the TRANS assay evaluates changes in activities of exogenous, chimeric NR-Gal4 proteins. […] At the end of 24 hour incubation, total RNA was isolated using TriZol reagent (Invitrogen). The isolated RNA is then reverse-transcribed using oligo(dT) primer and Mo-MLV reverse transcriptase (Invitrogen) with DNAse I (Ambion) treatment for 30 min. The one-tenth of the produced cDNA was amplified by PCR using Taq DNA polymerase (Invitrogen) and two reporter sequence-specific primers. The PCR products were fluorescently labeled by primer extension with 6-arboxyfluorescein (6-FAM) 5'-labeled reporter sequence-specific primer (2 min at 95 C, 20 s at 68 C and 10 min at 72 C) and these products were digested with 5U of HpaI (New England Biolabs) for 2h at 37 C. The fragments were purified using Qiaquick PCR columns (Qiagen), analyzed on an ABI 3130xL genetic analyzer (Applied Biosystems) with peak positions identified by using a set of X-rhodamine (ROX)-labeled MapMarker1000 molecular weight standards (BioVentures). The raw capillary electrophoresis data was processed using Attagraph software (Attagene).
As for `O=S(=O)(O)c1ccc2cc(O)ccc2c1`, the compound was called inactive.

In the case of `O=S(=O)(O)C(F)(F)C(F)(F)C(F)(F)C(F)(F)C(F)(F)C(F)(F)C(F)(F)C(F)(F)C(F)(F)C(F)(F)F`, the outcome was inactive.

Regarding `O=C1OC(=O)c2cc(-c3ccc4c(c3)C(=O)OC4=O)ccc21`, the compound was classed as inactive.

Turning to `COC(O)c1ccccc1` (stereo not given), the call was inactive.

In the case of `C=CC(=C)CC/C=C(\C)CCC=C(C)C`, the result was inactive.

For the compound `O=P(O)(O)CCC(F)(F)C(F)(F)C(F)(F)C(F)(F)C(F)(F)C(F)(F)F`, the result was inactive.

`C=CC(=O)OCCC(F)(F)C(F)(F)C(F)(F)C(F)(F)C(F)(F)C(F)(F)F`: the compound was classed as inactive.

With `CC(C)(O)C(=O)c1ccccc1`, the call was inactive.

For the compound `O=C(O)CCC(F)(F)C(F)(F)C(F)(F)C(F)(F)C(F)(F)F`, the compound was classed as inactive.

For the compound `CC=O`, the compound was classed as inactive.

Consider `c1ccc2c(c1)CCC2`, for which the compound was called inactive.

`NNc1nc(-c2ccc([N+](=O)[O-])cc2)cs1`: the result was inactive.

As for `COc1ccc(C#N)cc1`, the outcome was inactive.

As to `O=C(c1cc(O)c(O)c(O)c1)c1ccc(O)c(O)c1O`, the compound was called inactive.

On to `O=C(Nc1ccc(Cl)c(Cl)c1)c1cc(Cl)cc(Cl)c1O`, for which the result was inactive.

For `CC(C)[C@@H]1CC[C@@H](C)C[C@H]1O`, the compound was called inactive.

On to `O=C(CC(=O)C(F)(F)C(F)(F)C(F)(F)F)c1cccs1`, for which the call was inactive.

As to `Brc1ccc(Oc2ccc(Br)cc2Br)cc1`, the result was inactive.

On to `O=CC(F)(F)C(F)(F)C(F)(F)F`, for which the compound was called inactive.

In the case of `CCCCCc1ccc(O)cc1`, the compound was called inactive.

In general, AC50 refers to the concentration giving half of the maximal activity seen. Consider `O=S(=O)(c1ccc(OCc2ccccc2)cc1)c1ccccc1O`, for which the AC50 was 33.4 µM (active).

Take `CC1=NN(c2ccccc2)C(=O)C1`: the compound was classed as inactive.

As for `CCCCc1ccc2ccccc2c1S(=O)(=O)O`, the result was inactive.

For `CCCCC(CC)C(=O)O` (stereo not given), the compound was called inactive.

Consider `NCCN`, for which the outcome was inactive.

With `CCOC(C)=O`, the call was inactive.

`CCCCN(C)C`: the result was inactive.

Turning to `Cc1cncc(C)c1`, the outcome was inactive.

Turning to `CCCCCCCCCCCCCCC`, the compound was called inactive.

Take `C=CC(C)(CCC=C(C)C)OC(C)=O` (stereo not given): the outcome was inactive.

For the compound `CC1COCc2cc3c(cc21)C(C)(C)C(C)C3(C)C` (stereo not given), the AC50 is 170 µM (active).

Take `O=C1OC(=O)C(F)(F)C1(F)F`: the result was inactive.

`C=CC(=O)OCCC(F)(F)C(F)(F)C(F)(F)C(F)(F)C(F)(F)C(F)(F)C(F)(F)C(F)(F)F`: the result was inactive.

In the case of `O=S(=O)(O)c1ccccc1`, the call was inactive.

On to `O=C1NS(=O)(=O)c2ccccc21`, for which the result was inactive.

As for `Nc1ccc(O)c(C(=O)O)c1`, the outcome was inactive.

On to `FC1(F)C=CC(F)(F)C1(F)F`, for which the call was inactive.

Consider `CCc1cccc(CC)c1NC(=O)C(=O)O`, for which the compound was classed as inactive.

For the compound `O=C(C=C(O)C(F)(F)F)C(F)(F)F`, the compound was called inactive.

On to `CCN(CCC#N)c1ccccc1`, for which the outcome was inactive.

Source of the values: PubChem BioAssay (EPA / NIEHS).
